Data as given in PubChem BioAssay AID504834 (National Center for Advancing Translational Sciences (NCATS), 2011).
The whole screen tested about 320,000 compounds, of which about 22,000 (6.9%) were called active. Where a call stands in place of a potency, no number is given. Not shown: some 27% with an inconclusive outcome. Only a selection was taken, and actives are over-represented in it overall. Values without a mark were called inactive. The call rests on the fitted dose curve; in most records, active means well fitted inhibition curve with a large enough effect; inconclusive means small, poorly fitted or top-dose-only effect, or another doubt; inactive means no such curve, though single readings can be large or run the other way.
Potency means the concentration at half of the fitted maximal effect.

Assay: Primary qHTS for delayed death inhibitors of the malarial parasite plastid, 96 hour incubation
Conditions: P. falciparum luciferase reporter growth; series mostly up to 28.7 µM
In short: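 P. falciparum expressing integrated firefly luciferase grown in erythrocytes (2% hematocrit, 0.05% parasitemia final) with compounds for 96 hours at 37 C, 5% CO2. Growth inhibition read as loss of luminescence after adding luciferase detection reagent.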
In the case of `Cn1cc([N+](=O)[O-])c(C(=O)Nc2ccc3c(c2)OCCO3)n1`, the Potency is reported as “inactive”. With `COC(=O)C(O)(c1ccc(NC(=O)c2ccco2)c(OC)c1)C(F)(F)F` (stereo not drawn) the activity change, negative = inhibition was 2.22% [at 5.75 µM]. With `CCSc1ncnc2c(C#N)c3n(c12)CCCCC3` the Potency was 11.7 µM (active). With `CCc1ccc(NC(=O)N[C@H](C(=O)O)C(C)CC)cc1` (stereo partly drawn) the Potency was “inactive”. For `Cc1nnc(NC(=O)c2ccc3nccnc3c2)s1`, the Potency was “inactive”. For `O=[N+]([O-])c1ccc(N/N=C/c2ccccc2)cc1`, the Potency was “inactive”. With `CC(C)OCCCNC(=O)CN1C(=O)/C(=C/c2ccccc2F)Oc2ccccc21` the Potency was “inactive”. With `O=C(COC(=O)C1(c2ccc(F)cc2)CCCC1)N1CCNC1=O` the Potency was “inactive”. In the case of `O=C(CCNC(=O)c1ccc([N+](=O)[O-])cc1)NC1CCCCC1`, the Potency is reported as “inactive”. In the case of `COc1cccc(NC(=O)c2ccc(Cn3cc([N+](=O)[O-])cn3)o2)c1`, the Potency is reported as “inactive”. With `CC(=O)Nc1ccc(S(=O)(=O)Oc2ccc(Br)cc2C(=S)N2CCOCC2)cc1` the Potency was “inactive”. In the case of `CC(C)c1nnc(NC(=O)COC(=O)/C=C/c2ccc([N+](=O)[O-])cc2)s1`, the Potency is reported as “inactive”. With `O=C(Nc1ccccc1N1CCCCC1)c1ccc2nccnc2c1` the Potency was “inactive”. For `CCOC(=O)C(O)(c1ccc(N=Cc2ccccc2O)c(C)c1)C(F)(F)F` (stereo not drawn), the Potency was “inactive”. For `O=C(/C=C/c1cccc([N+](=O)[O-])c1)OCC(=O)N1CCOCC1`, the Potency was “inactive”. In the case of `COc1ccc(NC(=O)CNC(=O)Cc2ccccc2)cc1OC`, the Potency is reported as “inactive”. For `COc1cccc(NC(=O)c2nn(C34CC5CC(CC(C5)C3)C4)cc2[N+](=O)[O-])c1`, the Potency was 8.28 µM (active). In the case of `C[C@]12CC[C@@H]3c4ccc(O)cc4C[C@@H](CCCCCCCCCS(=O)CCCC(F)(F)C(F)(F)F)C3[C@@H]1CC[C@@H]2O` (stereo partly drawn), the Potency is reported as 6.01 µM (active). With `Cc1ccc(C)c(NC(=O)c2ccc3nccnc3c2)c1` the Potency was 8.28 µM (active). With `O=C(NC1CCCCC1)c1cc([N+](=O)[O-])ccc1N1CCOCC1` the Potency was “inactive”. In the case of `COc1ccc(/C(C)=N/N2CCOCC2)c(O)c1`, the Potency is reported as “inactive”. For `O=[N+]([O-])c1ccc2c(c1)C(N1CCOCC1)/C(=C/C1(O)CCCCC1)O2` (stereo not drawn), the Potency was 1.65 µM (active). In the case of `CCOC(=O)C(O)(c1ccc(N)c(OC)c1)C(F)(F)F` (stereo not drawn), the Potency is reported as 2.62 µM (active). With `Cc1ccc(C)c(OCCC(=O)OCC(=O)NC(=O)NCc2ccccc2)c1` the Potency was “inactive”. In the case of `C/C(=N\NC(=O)c1cccc([N+](=O)[O-])c1)c1cccnc1`, the Potency is reported as “inactive”. With `O=C(Nc1cccc([N+](=O)[O-])c1)N1CCc2ccccc2C1` the Potency was “inactive”. In the case of `Cc1cc(C)n(CC(C)NCc2c(C(=O)N3CCOCC3)nc3c(C)cccn23)n1` (stereo not drawn), the Potency is reported as “inactive”. In the case of `CCOC(=O)c1c(N=CN(C)C)c(C#N)c2n1CCCC2`, the Potency is reported as “inactive”.
